Measurements published in PubChem BioAssay (Tox21).
“And” between values parts separate entries of the source, which are not always exact repeats. Equal entries are not always repeated. Results filed as inconclusive are left out. Where a call stands in place of a potency, no number is given. The source holds several records for some structures; these can differ, active in one and inactive in another. The source made the active and inactive calls. The call rests on the fitted dose curve; in most records, active means well fitted curve in the direction sought with a large enough effect in the repeat runs; inconclusive means weak or mixed curves; inactive means no such curve, though single readings can be large; an effect the other way counts as inactive or inconclusive.

Tests used:
[1] = Caspase-3/7 induction in HepG2 cells by small molecules, qHTS assay (AID 1346978); further: nearly all actives have a fitted effect of over 15% in size
Outline: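 Caspase-3/7 induction was measured by Caspase-Glo 3/7 luminescence (30 min, room temperature) after a 17 hr compound exposure of wild-type HepG2 cells seeded at 2,000 per well and pre-incubated 5 hr.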

[2] = Caspase-3/7 induction in CHO-K1 cells by small molecules, qHTS cell viability counter screen (AID 1346979); further: nearly all actives have a fitted effect of over 35% in size
Outline: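 Cytotoxicity counter screen run in parallel with the caspase-3/7 assay: CHO-K1 cells, 16hr compound treatment at 37C, then CellTiter-Fluor for 1hr before fluorescence reading.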

[3] = Caspase-3/7 induction in CHO-K1 cells by small molecules, qHTS assay (AID 1346980); further: nearly all actives have a fitted effect of over 15% in size
Outline: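 Luminescent Caspase-Glo 3/7 read (30min, room temperature) quantified apoptosis induction. Cells were wild-type CHO-K1, treated with compound for 17hr at 37 C and 5% CO2.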

[4] = Caspase-3/7 induction in HepG2 cells by small molecules, qHTS cell viability counter screen (AID 1346981); further: nearly all actives have a fitted effect of over 30% in size
Outline: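 Wild-type HepG2 cells (2,000/well) were allowed to settle for 5 hr at 37 C, 5% CO2, then dosed with compounds in DMSO by pin transfer. After 16 hr at 37 C, CellTiter-Fluor was added and fluorescence read 1 hr later.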

[5] = molecular target: Nuclear receptor subfamily 1 group I member 2 (Homo sapiens) (UniProt O75469); experiment: Human pregnane X receptor (PXR) small molecule agonists, qHTS assay (AID 1346982); further: nearly all actives have a fitted effect of over 35% in size
Outline: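 PXR-Luc HepG2 cells (CYP3A4 promoter-driven luciferase) were seeded in medium with 5% charcoal-stripped FBS, left 5 hr at 37 C, then exposed to compounds in DMSO for 24 hr. Luminescence was read after ONE-Glo addition.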

[6] = molecular target: Nuclear receptor subfamily 1 group I member 2 (Rattus norvegicus) (UniProt Q9R1A7); experiment: Rat pregnane X receptor (rPXR) activation by small molecules, qHTS assay (AID 1346983); conditions: rPXR luciferase reporter cells, One-Glo luminescence, 24 h; max activation: stronger effect = higher value; further: nearly all actives have a fitted effect of over 20% in size
Outline: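 Luminescent readout (One-Glo luciferase, 30 min room temperature) followed 24 hr compound treatment at 37 C of rPXR cells plated 2,000 per well and preincubated 5hr; qHTS format with compounds delivered in DMSO.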

[7] = molecular target: Nuclear receptor subfamily 1 group I member 2 (Homo sapiens) (UniProt O75469); experiment: CYP3A4 induction through human pregnane X receptor (PXR) by small molecules, qHTS assay (AID 1346984); further: nearly all actives have a fitted effect of over 40% in size
Outline: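 DPX-2 cells (HepG2 co-transfected with PXR and CYP3A4 promoter-luciferase) treated with compounds 24 h at 37C; luciferin-IPA CYP3A4 substrate 3uM final added for 3 h, then One-Glo; luminescence read. qHTS format.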

[8] = molecular target: Nuclear receptor subfamily 1 group I member 2 (Homo sapiens) (UniProt O75469); experiment: Human pregnane X receptor (PXR) activation by small molecules, qHTS assay (AID 1346985); further: nearly all actives have a fitted effect of over 40% in size
Outline: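 DPX-2 cells (HepG2 co-transfected with a PXR response element and a CYP3A4-promoter luciferase construct) were seeded at 2,000 per well, rested 5 hr at 37C, then exposed to DMSO-dissolved compounds for 24 hr. Activation was read as luciferase luminescence.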

[9] = molecular target: Cytochrome P450 2D6 (Homo sapiens) (UniProt P10635); experiment: Cytochrome P450 Family 2 Subfamily D Member 6 (CYP2D6) small molecule antagonists: luciferase reporter qHTS assay (AID 1671196); further: nearly all actives have a fitted effect of over 50% in size
Outline: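 CYP2D6 enzyme–substrate mix was held with compound for 10 min at room temperature, then NADPH regeneration solution was added and the reaction ran 1 h at room temperature. Luciferin product was detected by luminescence after 20 min with detection reagent.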

[10] = molecular target: Cytochrome P450 2C19 (Homo sapiens) (UniProt P33261); experiment: Cytochrome P450 Family 2 Subfamily C Member 19 (CYP2C19) small molecule antagonists: luciferase reporter qHTS assay (AID 1671197); further: nearly all actives have a fitted effect of over 65% in size
Outline: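 Enzyme-substrate mix with proluciferin substrate (P450-Glo CYP2C19 system) preincubated with compounds 10 min at room temperature; NADPH regeneration solution added, 37C for 1 h; detection reagent stops reaction, luminescence read after 20 min. Ketoconazole positive control.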
Potency means the concentration at half of the fitted maximal effect.

Chain of Nuclear receptor subfamily 1 group I member 2 (Rattus norvegicus) (Q9R1A7 whole entry, looked up): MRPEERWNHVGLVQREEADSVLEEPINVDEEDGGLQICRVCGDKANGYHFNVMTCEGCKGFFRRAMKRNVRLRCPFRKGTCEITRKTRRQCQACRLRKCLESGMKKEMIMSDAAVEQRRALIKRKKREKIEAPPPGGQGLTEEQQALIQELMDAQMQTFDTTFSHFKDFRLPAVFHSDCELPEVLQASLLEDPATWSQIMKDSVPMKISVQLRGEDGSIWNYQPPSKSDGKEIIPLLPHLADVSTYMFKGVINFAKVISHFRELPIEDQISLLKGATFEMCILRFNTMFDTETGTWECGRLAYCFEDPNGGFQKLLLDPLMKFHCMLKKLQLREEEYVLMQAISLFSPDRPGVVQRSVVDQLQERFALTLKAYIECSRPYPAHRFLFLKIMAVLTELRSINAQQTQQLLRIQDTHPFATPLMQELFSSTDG
Chain of Cytochrome P450 2C19 (Homo sapiens) (P33261 whole entry, looked up): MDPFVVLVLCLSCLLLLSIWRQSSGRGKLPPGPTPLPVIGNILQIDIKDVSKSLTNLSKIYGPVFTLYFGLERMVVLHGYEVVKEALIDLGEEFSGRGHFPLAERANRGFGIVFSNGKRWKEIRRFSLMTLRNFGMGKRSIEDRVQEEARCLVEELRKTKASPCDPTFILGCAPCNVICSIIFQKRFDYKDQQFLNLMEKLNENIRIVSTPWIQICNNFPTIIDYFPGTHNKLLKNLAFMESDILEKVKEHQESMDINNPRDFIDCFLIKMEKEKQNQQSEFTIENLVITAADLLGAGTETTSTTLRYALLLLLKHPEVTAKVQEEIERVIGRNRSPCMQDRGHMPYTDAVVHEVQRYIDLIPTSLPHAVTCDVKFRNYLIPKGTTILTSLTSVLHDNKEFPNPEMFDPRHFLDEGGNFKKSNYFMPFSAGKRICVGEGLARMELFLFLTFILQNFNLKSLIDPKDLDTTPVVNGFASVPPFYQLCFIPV
Chain of Nuclear receptor subfamily 1 group I member 2 (Homo sapiens) (O75469 whole entry, looked up): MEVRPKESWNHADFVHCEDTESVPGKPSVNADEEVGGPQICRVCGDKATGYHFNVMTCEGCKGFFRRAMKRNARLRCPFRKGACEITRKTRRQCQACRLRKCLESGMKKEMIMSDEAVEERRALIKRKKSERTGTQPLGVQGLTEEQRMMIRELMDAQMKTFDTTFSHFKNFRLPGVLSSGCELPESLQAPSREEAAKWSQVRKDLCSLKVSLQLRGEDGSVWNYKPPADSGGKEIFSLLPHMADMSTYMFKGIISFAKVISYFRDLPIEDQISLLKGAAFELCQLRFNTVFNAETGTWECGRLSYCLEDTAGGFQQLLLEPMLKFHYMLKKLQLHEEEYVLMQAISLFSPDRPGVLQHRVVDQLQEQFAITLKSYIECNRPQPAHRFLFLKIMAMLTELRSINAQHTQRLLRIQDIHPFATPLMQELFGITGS
Chain of Cytochrome P450 2D6 (Homo sapiens) (P10635 whole entry, looked up): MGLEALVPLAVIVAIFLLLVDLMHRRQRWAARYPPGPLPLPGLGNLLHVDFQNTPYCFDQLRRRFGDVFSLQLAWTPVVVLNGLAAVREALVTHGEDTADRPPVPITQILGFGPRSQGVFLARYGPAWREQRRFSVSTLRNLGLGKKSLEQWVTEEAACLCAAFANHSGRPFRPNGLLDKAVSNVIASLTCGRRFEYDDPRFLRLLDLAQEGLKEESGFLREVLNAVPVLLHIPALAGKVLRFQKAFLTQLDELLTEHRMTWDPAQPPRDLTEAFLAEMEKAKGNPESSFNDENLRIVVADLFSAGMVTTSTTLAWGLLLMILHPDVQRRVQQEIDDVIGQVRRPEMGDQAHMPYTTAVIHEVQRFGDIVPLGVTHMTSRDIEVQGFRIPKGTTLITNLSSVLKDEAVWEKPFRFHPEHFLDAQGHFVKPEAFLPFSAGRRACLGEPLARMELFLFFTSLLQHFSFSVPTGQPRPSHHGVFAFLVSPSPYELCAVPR

Row | SMILES | Potency [1] | Potency [2] | Potency [3] | Potency [4] | Potency [5] | max activation [6] | Potency [7] | Potency [8] | Potency [9] | Potency [10] | Potency [6]
1 | CCCCCCCCCCC(CO)CCCCCCCC (stereo not given) | inactive | inactive | inactive | inactive | inactive | -1.75% (inactive) | inactive | inactive | inactive |  | 
2 | C[C@]12C=CC(=O)C=C1CC[C@H]1[C@@H]3C[C@@H](O)[C@](O)(C(=O)CO)[C@@]3(C)C[C@H](O)[C@@]12F | inactive | inactive | inactive | inactive | inactive | -5.29% (inactive) | inactive | inactive | inactive |  | 
3 | C/C=C/C(=O)N(CC)c1ccccc1C | inactive | inactive | inactive | inactive | inactive | -1.94% (inactive) | inactive |  | inactive | 44.8 µM (active) and 17.4 µM (active) | 
4 | CC(C)(Oc1ccc(Cl)cc1)C(=O)O | inactive | inactive | inactive | inactive | inactive |  |  |  |  |  | 
5 | OC[C@H]1O[C@@H]2O[C@H]3[C@H](O)[C@@H](O)[C@@H](O[C@H]4[C@H](O)[C@@H](O)[C@@H](O[C@H]5[C@H](O)[C@@H](O)[C@@H](O[C@H]6[C@H](O)[C@@H](O)[C@@H](O[C@H]7[C@H](O)[C@@H](O)[C@@H](O[C@H]1[C@H](O)[C@H]2O)O[C@@H]7CO)O[C@@H]6CO)O[C@@H]5CO)O[C@@H]4CO)O[C@@H]3CO | inactive | inactive | inactive | inactive | inactive | -2.41% (inactive) | inactive | inactive | inactive | inactive | 
6 | CC(C)(C)c1cccc(C(C)(C)C)c1O | inactive | inactive | inactive | inactive | 59.8 µM (active) and inactive |  |  |  | 39 µM (active) and inactive |  | 
7 | O=Cc1ccccc1C=O | 48.6 µM (active) and inactive | 15.4 µM (active) and inactive | 21.7 µM (active) and inactive | 30.6 µM (active) and inactive | 19.3 µM (active) and inactive | 5.06% (inactive) | inactive | inactive | inactive | inactive | 
8 | CN(C)/N=N/c1nc[nH]c1C(N)=O | inactive | inactive | inactive | inactive | inactive | -1.32% (inactive) | inactive | inactive | inactive |  | 
9 | CC1(C)O[C@@H]2C[C@H]3[C@@H]4C[C@H](F)C5=CC(=O)C=C[C@]5(C)[C@@]4(F)[C@@H](O)C[C@]3(C)[C@]2(C(=O)CO)O1 | inactive | inactive | inactive | inactive | 24.3 µM (active) and 8.41 µM (active) |  |  | 15.8 µM (active) | inactive | inactive | 11.2 µM (active)
10 | Cc1ccc(/C(=C\CN2CCCC2)c2ccccn2)cc1 | inactive | inactive | inactive | inactive | inactive | -1.02% (inactive) | inactive | inactive |  |  | 
11 | COC(=O)C(C)Oc1ccc(Oc2ncc(C(F)(F)F)cc2Cl)cc1 (stereo not given) | inactive | inactive | inactive | inactive | 61.9 µM (active) and 61.1 µM (active) |  |  |  |  |  | 
12 | CC[C@]12CCCN3CCc4c(n(c5ccccc45)[C@@](O)(C(=O)OC)C1)[C@@H]32 | inactive | inactive | inactive | inactive | 30.6 µM (active) and 9.44 µM (active) | 1.48% (inactive) | 12.6 µM (active) | 14.1 µM (active) | 10 µM (active) and 8.71 µM (active) | 71 µM (active) and inactive | 
13 | CN(Cc1cnc2nc(N)nc(N)c2n1)c1ccc(C(=O)N[C@@H](CCC(=O)O)C(=O)O)cc1 | inactive | inactive | inactive | inactive | inactive | -6.01% (inactive) | inactive | inactive | inactive | inactive | 
14 | O=C1OC2(c3ccccc31)c1cc(I)c(O)c(I)c1Oc1c2cc(I)c(O)c1I | inactive | 10.5 µM (active) [middle of 4 runs] | inactive | 13.3 µM (active) [middle of 4 runs] | inactive |  |  |  | 28.3 µM (active) and 36 µM (active) |  | 
15 | CC(=O)O[C@]1(C(C)=O)CC[C@H]2[C@@H]3C=C(C)C4=CC(=O)CC[C@]4(C)[C@H]3CC[C@@]21C | inactive | 68.6 µM (active) | inactive | inactive | 27.3 µM (active) |  | inactive | inactive | inactive |  | 
16 | CC(=O)[C@@]1(O)CC[C@H]2[C@@H]3C[C@H](C)C4=CC(=O)C=C[C@]4(C)[C@@]3(F)[C@@H](O)C[C@@]21C | inactive | inactive | inactive | inactive | 15.4 µM (active) |  | inactive | inactive | inactive | inactive | 
17 | CN1CCOCC1 | inactive | inactive | inactive | inactive |  |  |  |  |  |  | 
18 | CCCCCCOCCOCCO | inactive | inactive | inactive | inactive |  |  |  |  |  |  | 
19 | CC/C=C\C/C=C\C/C=C\CCCCCCCC(=O)O | inactive | inactive and 61.1 µM (active) | inactive | inactive | inactive and 61.1 µM (active) | -1.32% (inactive) | inactive | inactive | 19.8 µM (active) | 31.4 µM (active) | 
